Several values for one entry are separate records, joined by “and”; a condition that tells them apart may be missing. Equal entries are not always repeated. Activity calls are given as the source filed them.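 How the source made its calls, unless noted: active means inhibition at or above 50% relative to wild type and mutant plate controls; inactive means inhibition below 50%.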
How the values were obtained:
[1] = inhibitors of TNFa-induced NFkB p65 translocation, primary screen, imaging, HUVEC, MLSMR starter and 10KST1 sets (AID 438;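 active means inhibition above 20% together with a positive visual image hit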;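 further: compound added about 3h40 before a 20 min TNFalpha stimulation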;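 on inhibition: signal is the nuclear over cytoplasmic p65 intensity ratio per well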); conditions: HUVEC TNFa-induced p65 nuclear translocation; cell count: measured here: nuclei count (cytotoxicity indicator), at 2.08 µM; inhibition: at 2 µM, stronger effect = higher value, 0% TNFa-plus-vehicle, 100% no-TNFa wells
[2] = inhibitors of mutant huntingtin aggregation, primary screen, imaging, exon1htt(103Q)mCFP cells, high-content imaging (AID 483;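 active means visual image review flags a hit and inhibition of aggregation exceeds 20%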;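 further: compound exposure lasted 3 days before fixation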;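 on nuclei count: percent of the per-plate median nuclei count of sample wells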); conditions: exon1htt(103Q)mCFP cell line, aggregate imaging, at 2 µM; inhibition of aggregation: stronger effect = higher value; nuclei count: measured here: cell count, toxicity
[3] = inhibitors of E-selectin induction by TNFa, primary screen, imaging, HUVEC, immunofluorescence, MLSMR starter and 10KST1 sets (AID 487;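 active means visually confirmed hit in the image check and inhibition above 20%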;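 on inhibition: signal is fraction of cell area covered by stained E-selectin grains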;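 on nuclei count: 100% = median nuclei count of all wells on the same plate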); conditions: HUVEC TNFalpha-induced E-selectin immunofluorescence imaging, at 2 µM; inhibition: stronger effect = higher value; nuclei count: measured here: cell number, toxicity
[4] = DUSP6 inhibitors restoring Erk phosphorylation by chemical complementation, primary imaging in DUSP6-transfected HeLa (AID 609;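 active means compounds giving at least 50% inhibition in the cell-based MKP-3 phosphatase rescue imaging test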;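 on inhibition: phospho-Erk level distribution per well compared with pooled transfected vehicle control wells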); conditions: HeLa MKP-3 transfected, phospho-Erk imaging KS statistic, at 10 µM, cells stimulated with TPA for 15 min
[5] = molecular target: Dual specificity protein phosphatase 6 (Homo sapiens) (UniProt Q16828); assay: as above; conditions: HeLa MKP-3 transfected, phospho-Erk imaging KS statistic; at 10 µM; stronger effect = higher value; cells stimulated with TPA for 15 min
[6] = molecular target: Voltage-gated potassium channel subunit beta-2 (Rattus norvegicus) (UniProt P62483); assay: KvBeta enzyme negative modulators, primary screen, biochemical, NADPH fluorescence (AID 622;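 active means fluorescence slope higher than the sample average by over 3 SD, cut at about -0.22 in these data, passing the limit was not always enough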;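 further: slope of raw intensity against log time taken from 70 to 1610 s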); conditions: recombinant KvBeta, 4-cyanobenzaldehyde reduction, at 10 µM, stronger effect = higher value
[7] = molecular target: Voltage-gated potassium channel subunit beta-2 (Rattus norvegicus) (UniProt P62483); assay: KvBeta positive modulators, primary screen, biochemical, NADPH fluorescence (AID 623;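 active means NADPH fluorescence slope more negative than the mean of all samples by about 3 SD, 99.7% confidence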;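 further: fluorescence intensity change per second fitted from 20 to 320 s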); conditions: Recombinant KvBeta, NADPH fluorescence decrease slope, 10 min; at 10 µM; stronger effect = lower value
[8] = molecular target: Alpha-2C adrenergic receptor (Homo sapiens) (UniProt P18825); assay: modulators of alpha2C/GIRK thallium flux, primary screen, cell-based, HEK293 alpha2C/GIRK1/2 (AID 624;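 active means fluorescence slope after compound addition differing from the mean of all screened samples at 99.7% confidence, in either direction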;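 further: slope of fluorescence ratio to pre-addition baseline per second over 15 to 24 s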); conditions: thallium flux BTC fluorescence, at 10 µM, actives lie on both sides
[9] = inhibitors of larval lipid processing in zebrafish, primary screen, whole organism, PED6 fluorescence, gall bladder and intestine (AID 686;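 active means a full or partial loss of lipid-probe fluorescence in the fish gall bladder, intestine or both, judged by eye; inactive means no fluorescence loss, or compound toxic to the fish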;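 further: larvae 5 to 7 days old with five fish per well; signal comes from phospholipase A2 cleavage of quenched PED6 carried via bile; overnight exposure to compound and PED6 before scoring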); conditions: Zebrafish larvae PED6 lipid processing, fluorescence scoring; screened at 20 µM (by protocol)
[10] = inhibitors of Chlamydomonas gravitaxis, primary screen, whole organism, Chlamydomonas reinhardtii, WT vs cilia-less mutant, absorbance, 96-well (AID 463189); conditions: OD600 absorbance, 2 days, at 10 µM, stronger effect = higher value;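 further: 0% = wild type cc124 cells in DMSO and 100% = ciliumless bld1 mutant cells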
[11] = inhibitors of Sendai virus-induced IRF3 signaling, primary screen, TLR/RLR signaling modifier project, cell-based, Sendai virus stimulus, luciferase, 10K MLSCN set (AID 602276;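 active means inhibition at or above 50% at 10 µM; inactive means inhibition below 50%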;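 further: firefly luciferase from ISG56 promoter only with Renilla not read in this screen; 0% = Sendai virus plus DMSO and 100% = medium plus DMSO without virus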); conditions: HEK293 RL24 IRF3 luciferase reporter, at 10 µM, stronger effect = higher value
[12] = inhibitors of poly I:C-induced TLR3 signaling, primary screen, cell-based, poly I:C stimulus, luciferase, 10K MLSCN set (AID 602277;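 active means inhibition of the reporter signal at or above 50%; inactive means inhibition below 50%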); conditions: HEK293-TLR3 RL24 IRF3 luciferase reporter, at 10 µM, stronger effect = higher value
[13] = molecular target: Muscarinic acetylcholine receptor M4 (Homo sapiens) (UniProt P08173); assay: compounds altering M4/GIRK thallium flux, either direction, primary screen, M4 allosteric agonist project, cell-based, HEK293 M4/GIRK, BTC-AM (AID 625;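 active means fluorescence slope after compound addition differing from the mean of all tested samples at 99.7% confidence, mostly higher but some lower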;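 further: thallium influx through GIRK channels coupled to M4 in HEK293 cells with BTC-AM dye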); conditions: at 10 µM, actives lie on both sides
[14] = measured here: cell density z-score
[15] = measured here: nuclear c-Myc green intensity z-score
[16] = measured here: nuclear pErk red intensity z-score, stronger effect = higher value

Muscarinic acetylcholine receptor M4 (Homo sapiens), sequence (P08173 whole entry, looked up): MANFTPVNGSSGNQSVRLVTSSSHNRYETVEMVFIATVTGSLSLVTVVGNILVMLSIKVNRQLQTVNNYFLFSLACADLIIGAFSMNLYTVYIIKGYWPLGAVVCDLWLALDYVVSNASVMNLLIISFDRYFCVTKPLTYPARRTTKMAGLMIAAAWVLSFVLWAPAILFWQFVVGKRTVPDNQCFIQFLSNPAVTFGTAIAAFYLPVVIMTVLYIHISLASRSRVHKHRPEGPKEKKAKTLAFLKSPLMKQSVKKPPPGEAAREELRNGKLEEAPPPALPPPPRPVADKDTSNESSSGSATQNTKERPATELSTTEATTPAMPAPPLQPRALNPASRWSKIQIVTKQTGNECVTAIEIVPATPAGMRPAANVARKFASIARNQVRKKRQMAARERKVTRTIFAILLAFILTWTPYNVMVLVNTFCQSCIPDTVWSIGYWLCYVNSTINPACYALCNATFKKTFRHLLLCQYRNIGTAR
Voltage-gated potassium channel subunit beta-2 (Rattus norvegicus), sequence (P62483 whole entry, looked up): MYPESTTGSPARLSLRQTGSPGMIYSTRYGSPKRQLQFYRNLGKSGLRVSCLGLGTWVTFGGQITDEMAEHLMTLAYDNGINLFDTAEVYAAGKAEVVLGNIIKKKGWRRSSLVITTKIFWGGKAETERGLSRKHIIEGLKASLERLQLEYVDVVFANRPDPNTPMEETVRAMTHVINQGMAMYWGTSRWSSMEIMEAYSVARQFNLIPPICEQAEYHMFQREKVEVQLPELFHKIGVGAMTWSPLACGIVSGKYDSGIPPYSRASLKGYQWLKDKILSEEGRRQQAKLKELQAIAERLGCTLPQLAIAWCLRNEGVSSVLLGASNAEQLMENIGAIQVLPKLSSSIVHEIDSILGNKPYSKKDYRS
Alpha-2C adrenergic receptor (Homo sapiens), sequence (P18825 whole entry, looked up): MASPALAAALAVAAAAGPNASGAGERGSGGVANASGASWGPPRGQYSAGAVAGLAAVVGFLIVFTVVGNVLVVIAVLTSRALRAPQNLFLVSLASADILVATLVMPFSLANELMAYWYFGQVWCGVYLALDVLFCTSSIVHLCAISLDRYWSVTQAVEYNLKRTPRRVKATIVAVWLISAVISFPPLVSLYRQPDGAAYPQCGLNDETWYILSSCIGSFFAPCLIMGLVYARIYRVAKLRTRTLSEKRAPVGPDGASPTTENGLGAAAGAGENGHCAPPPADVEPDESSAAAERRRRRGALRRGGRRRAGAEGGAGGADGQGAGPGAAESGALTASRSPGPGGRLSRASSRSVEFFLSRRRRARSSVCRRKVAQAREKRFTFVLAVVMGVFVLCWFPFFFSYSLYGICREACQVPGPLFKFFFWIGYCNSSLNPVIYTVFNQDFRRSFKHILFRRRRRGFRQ
Dual specificity protein phosphatase 6 (Homo sapiens), sequence (Q16828 whole entry, looked up): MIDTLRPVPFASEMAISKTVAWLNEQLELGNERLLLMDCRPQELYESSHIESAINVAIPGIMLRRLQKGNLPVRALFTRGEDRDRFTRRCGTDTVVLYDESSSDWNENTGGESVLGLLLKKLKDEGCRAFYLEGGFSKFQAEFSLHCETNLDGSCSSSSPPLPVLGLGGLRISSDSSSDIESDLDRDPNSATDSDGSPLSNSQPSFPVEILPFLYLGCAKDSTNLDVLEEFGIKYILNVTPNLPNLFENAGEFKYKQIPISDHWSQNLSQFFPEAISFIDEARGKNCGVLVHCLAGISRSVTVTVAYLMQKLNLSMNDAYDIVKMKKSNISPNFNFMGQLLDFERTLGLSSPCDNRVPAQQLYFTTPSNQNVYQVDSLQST

Row | Compound | cell count [1] | inhibition [1] | inhibition of aggregation [2] | nuclei count [2] | inhibition [3] | nuclei count [3] | z-score [4, 14] | z-score [4, 15] | z-score [4, 16] | inhibition [5] | fluorescence slope [6] | NADPH fluorescence slope [7] | slope [8] | outcome [9] | inhibition [10] | inhibition [11] | inhibition [12] | fluorescence slope [13]
1 | Cc1onc(-c2ccccc2)c1C(=O)N[C@@H]1C(=O)N2[C@@H]1SC(C)(C)[C@@H]2C(=O)O | 638 | -3.4% (inactive) | -5% (inactive) | 102% | -91.9% (inactive) | 126% | -0.0512 | -0.454 | 0.656 | 25.1% (inactive) | -0.532 (inactive) | -4.6e-05 (inactive) | 0.00473 (inactive) | inactive | -11.8% (inactive) | -2.42% (inactive) | 27.7% (inactive) | 
2 | CN(C1CCS(=O)(=O)C1)S(=O)(=O)c1cccc2nsnc12 (stereo unspecified) | 506 | -15.3% (inactive) | -7.5% (inactive) | 117% | -64.1% (inactive) | 135% | 0.217 | 0.807 | -0.289 | -16.8% (inactive) | -0.513 (inactive) | -6.5e-05 (inactive) | 0.00498 (inactive) | inactive | 19.4% (inactive) | 15.8% (inactive) | 14.5% (inactive) | 
3 | C[C@]12C[C@H](O)[C@H]3[C@@H](CCC4=CC(=O)CC[C@@]43C)[C@@H]1CC[C@@H]2C(=O)CO | 627 | -3.6% (inactive) | -21.5% (inactive) | 101% | -37.7% (inactive) | 102% | 0.905 | 0.0812 | -0.546 | 9.37% (inactive) | -0.526 (inactive) | -4.5e-06 (inactive) | 0.00481 (inactive) | inactive | 3.78% (inactive) and -16.2% (inactive) | 5.57% (inactive) | 32.8% (inactive) | 
4 | COc1cc(-c2nn3c(-c4cccnc4)nnc3s2)cc(OC)c1OC | 561 | -0.7% (inactive) | -9.6% (inactive) | 103% | -152% (inactive) | 134% | 0.586 | -0.752 | -1.22 | 15.5% (inactive) | -0.41 (inactive) | -0.000121 (inactive) | 0.0074 (inactive) | inactive | 18.4% (inactive) | 12.1% (inactive) | 8.92% (inactive) | 
5 | C[C@]12CC[C@@H]3c4ccc(O)cc4CC[C@H]3[C@@H]1CC[C@@H]2OC(=O)CCC(=O)O | 543 | 4.6% (inactive) | -1.9% (inactive) | 91.7% | -5.8% (inactive) | 111% | -0.479 | -0.845 | 2.04 | 5.79% (inactive) | -0.519 (inactive) | -3.4e-05 (inactive) | 0.0043 (inactive) | inactive | -7.26% (inactive) | 15.4% (inactive) | 24% (inactive) | 
6 | Cn1ncc2c(Nc3ccccc3Br)ncnc21 | 339 | -21% (inactive) | 21.2% (inactive) | 99.3% | -72.4% (inactive) | 128% | 0.246 | -0.649 | -0.252 | 14% (inactive) | -0.443 (inactive) | -2.6e-05 (inactive) | 0.00658 (inactive) | inactive | 13.6% (inactive) | 2.79% (inactive) | -6.76% (inactive) | 
7 | C[C@@H]1C[C@H]2[C@@H]3CCC4=CC(=O)C=C[C@]4(C)[C@@]3(F)[C@@H](O)C[C@]2(C)[C@@]1(O)C(=O)COP(=O)(O)O | 525 | -10.3% (inactive) | -19.8% (inactive) | 49.4% | -15.3% (inactive) | 98.8% | 0.835 | 0.378 | -0.291 | 25.1% (inactive) | -0.516 (inactive) | -5.2e-05 (inactive) | 0.00437 (inactive) | inactive | 31.6% (inactive) | -1.94% (inactive) | 31.9% (inactive) | 
8 | CCOC(=O)C1CCN(c2nc3ccccc3nc2C(C#N)C(=O)OC(C)C)CC1 (stereo unspecified) | 520 | -11.5% (inactive) | -208% (inactive) | 104% | -90.1% (inactive) | 128% | -0.0557 | 0.253 | -0.0521 | -4.27% (inactive) | -0.341 (inactive) | -2.3e-08 (inactive) | 0.00139 (inactive) | inactive | 9.67% (inactive) | -15.8% (inactive) | -37.7% (inactive) | 
9 | O=C(NCc1cccnc1)c1ccc(=O)oc1 | 649 | -2% (inactive) | -18.7% (inactive) | 103% | 43% (inactive) | 110% | -0.741 | 1.41 | -1.58 | 4.37% (inactive) | -0.496 (inactive) | -4.3e-05 (inactive) |  | inactive | 18.7% (inactive) | 10.2% (inactive) | 11.5% (inactive) | 0.00411 (inactive)
10 | Oc1c(Cl)cc(Cl)cc1CNc1ccc(Br)cn1 | 580 | -1.3% (inactive) | -20.5% (inactive) | 108% | -9.9% (inactive) | 102% | -1.08 | 0.507 | -0.618 | -3.5% (inactive) | -0.357 (inactive) | 1.5e-05 (inactive) | 0.00449 (inactive) | inactive | -5.67% (inactive) | 17% (inactive) | 20.5% (inactive) | 
11 | O=C1NC2c3ccccc3C(=O)N2c2c1cnn2-c1ccccc1 (stereo unspecified) | 603 | -7.1% (inactive) | -11.1% (inactive) | 111% | -48.5% (inactive) | 146% | 0.407 | 0.889 | -0.995 | 7.83% (inactive) | -0.425 (inactive) | -1.7e-05 (inactive) | 0.00503 (inactive) | inactive | 14.6% (inactive) | -6.19% (inactive) | 6.35% (inactive) | 
12 | COc1cccc(N2C(=O)C(O)=C(C(C)=O)C2c2ccc(OC)c(OC)c2)c1 (stereo unspecified) | 652 | -3.8% (inactive) | 14% (inactive) | 104% | 34% (inactive) | 106% | -1.18 | -0.212 | 0.653 | 2.46% (inactive) | -0.453 (inactive) | -6.1e-06 (inactive) |  | inactive | -2.64% (inactive) | 5.42% (inactive) | -0.11% (inactive) | 0.00642 (inactive)
13 | CN(C)C(=O)Oc1cccc([N+](C)(C)C)c1 | 531 and 586 | -9.9% (inactive) and -7.8% (inactive) | 17.2% (inactive) and -13.6% (inactive) | 74.9% and 106% | -9.8% (inactive) and -52% (inactive) | 104% and 142% | 0.51 and -0.93 | 1.04 and 0.599 | 0.404 and -0.0753 | 17.3% (inactive) and -0.493% (inactive) | -0.425 (inactive) and -0.463 (inactive) | -3.3e-06 (inactive) and -0.000178 (inactive) | 0.00518 (inactive) and 0.00527 (inactive) | inactive | -1.35% (inactive) and 24.7% (inactive) and 16% (inactive) | 14.9% (inactive) and 3.46% (inactive) | 31.8% (inactive) and 16.1% (inactive) | 
14 | CCC(=O)N[C@@H]1CC(C(C)(C)NC(=O)CC)CC=C1C (stereo partly specified) | 537 | -16.4% (inactive) | -10.9% (inactive) | 110% | -21.9% (inactive) | 137% | -0.93 | 0.526 | -0.616 | -6.06% (inactive) | -0.349 (inactive) | -1e-06 (inactive) | 0.00698 (inactive) | inactive | 6.4% (inactive) | 18.2% (inactive) | 18.8% (inactive) | 
15 | NS(=O)(=O)c1cc2c(cc1Cl)NC=NS2(=O)=O | 531 | -6.4% (inactive) | -4.4% (inactive) | 92.2% | 13.8% (inactive) | 108% | 0.808 | 0.404 | -1.03 | 23.2% (inactive) | -0.492 (inactive) | -0.000201 (active) | 0.00527 (inactive) | inactive | 11.8% (inactive) and 7.71% (inactive) | -14.2% (inactive) | -10.5% (inactive) | 
16 | CN1CCc2c(sc3c2c(=O)n(-c2ccccc2)c2nnc(SCc4ccccc4)n32)C1 | 562 | -16.1% (inactive) | 8.3% (inactive) | 116% | -95.1% (inactive) | 142% | 0.865 | -2.08 | -0.239 | 3.66% (inactive) | -0.563 (inactive) | -1.4e-05 (inactive) | 0.00449 (inactive) | inactive | 5.3% (inactive) | -12.4% (inactive) | 98.5% (active) | 
17 | Nc1nnnn1/N=C/c1ccccn1 | 568 | -2.8% (inactive) | -8.1% (inactive) | 98.2% | -155% (inactive) | 142% | 1.54 | -1.1 | -0.159 | 34.3% (inactive) | -0.513 (inactive) | -6e-05 (inactive) |  | inactive | 26.1% (inactive) | -14.9% (inactive) | -32% (inactive) | 0.00549 (inactive)
18 | CCC(=O)Oc1ccc(C(CC)C(CC)c2ccc(OC(=O)CC)cc2)cc1 (stereo unspecified) | 548 | -8% (inactive) | -5.4% (inactive) | 107% | -70.7% (inactive) | 132% | -1.07 | 0.0699 | 1.82 | -4.44% (inactive) | -0.48 (inactive) | 1.7e-05 (inactive) | 0.0054 (inactive) | inactive | 0.847% (inactive) | 12.9% (inactive) | 33.2% (inactive) | 

— PubChem BioAssay
